Assay outcomes: PubChem BioAssay, several laboratories
In the library only some 2.6% were active in any assay of this set; here they are far more common.
Shn3 3UTR inh – reduction of Shn3 3'UTR firefly luciferase signal, primary screen, Schnurri-3 inhibitor project, cell-based, Clone20 osteoblasts, set 2 | Clone20 osteoblast Shn3 3'UTR firefly luciferase, 24 h | inhibition, % at 12.5 µM | hit rate 0.52% among 360,000 | AID 588674, 2011;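 active = mean inhibition of at least 75% with every replicate also reaching 75%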;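 also: 0% = median of neutral control wells and 100% = pilot-screen positive control compound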
CF NFkB inh – inhibitors of PAF-induced NF-kB signaling, primary screen, cell-based, GFP fluorescence, uHTS. KKLEB NF-kB-GFP reporter, GFP fluorescence overnight. inhibition, % at 5 µM. hit rate 0.86% among 360,000. AID 588850, 2011;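 active = at least 50% inhibition at 5 µM, scaled per plate between neutral and stimulator controls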;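 also: PAF is a Pseudomonas aeruginosa culture filtrate used as stimulus; plate controls were PAF-stimulated DMSO wells for no effect and unstimulated DMSO wells for full effect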
KKLEB cytotox – cytotoxicity in KKLEB CF airway cells, primary screen, cytotoxicity control for CF NF-kB inhibitor project, cell-based, uHTS, fluorescence assay plates | KKLEB CF airway cells viability, ATPlite luminescence, overnight; active compounds read low; cells stimulated with P. aeruginosa culture filtrate | hit rate 0.36% among 360,000 | AID 602141, 2011 | activity change (cytotoxicity), % at 5 µM;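 active = corrected activity change at or below -50% at 5 µM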
Peg3 promoter – Peg3 promoter-driven luciferase inhibitors, primary screen, cell-based, HeLa, luciferase luminescence; hit rate 1.7% among 360,000; inhibition, % at 20 µM; HeLa PEG-Prom luciferase reporter, overnight;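 active = inhibition of at least 50% at 20 µM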
HIF-2a block – HIF-2a reporter inhibitors, primary screen, luminescence, 786-0 RCC cells; 786-0 RCC cells HIF-2a reporter, luciferase luminescence, overnight; inhibition, % at 18.8 µM; hit rate 0.72% among 360,000;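 active = inhibition of the luminescence signal of 40% or more relative to plate controls, in a single-dose primary screen at 18.75 µM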
CF NFkB conf – inhibitors of PAF-induced NF-kB signaling, retest, confirmation, cell-based, GFP fluorescence, single concentration; shares compounds with CF NFkB inh; hit rate 64% among 1,300; inhibition, % at 5 µM; KKLEB CF airway cells, overnight; in the data active = inhibition above about 40%;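 also: stimulus PAF is a Pseudomonas aeruginosa filtrate and not platelet activating factor; plate controls were DMSO wells with stimulus for no effect and unstimulated DMSO wells for full effect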
Active calls of the source: *; . = no result shown; ! = not confirmed by another sample.

SMILES | Shn3 3UTR inh | CF NFkB inh | KKLEB cytotox | Peg3 promoter | HIF-2a block | CF NFkB conf
NCCCNC(=O)c1ccc(/C=N/O)nc1 | 8.5 | 7.5 | 5.0 | -2.0 | 11.0 | .
COc1ccc(CNc2nn3c(-c4cccc(C(=O)N(C)C)c4)cnc3s2)cc1 | -12.4 | 84.0* | 2.3 | 56.1* | 22.7 | 90.7*
CN(C(=O)CSc1nc(-c2cccs2)nc2ccccc12)C1CCS(=O)(=O)C1 (stereo unspecified) | 84.3 | -29.7 | -2.6 | 17.5 | 2.1 | .
Cc1ccc2nc(C(F)(F)F)c(C#N)c(N)c2c1 | -22.0 | 83.2* | -11.8 | 100.8* | -31.0 | 99.6*
O=C(OCc1ccccc1)C1=NNC2C(=O)N(c3ccc(Br)cc3)C(=O)C12 (stereo unspecified) | 5.4 | -14.1 | -0.9 | 1.3 | 6.8 | .
CC(=O)c1ccc(S(=O)(=O)NC2CC2)cc1 | -18.8 | 1.1 | -1.1 | 5.8 | -3.2 | .
CNC(=O)c1ccc(NC(=O)C2CCN(c3ncnc4sc(C)c(C)c34)CC2)cc1 | 26.3 | 59.6* | -18.2 | 21.9 | 35.1 | 60.0*
Cc1c(NC(=O)c2cc(-c3cccs3)nc3ccccc23)c(=O)n(-c2ccccc2)n1C | -7.8 | 64.7* | -0.9 | 53.6* | 9.4 | 64.1*
c1cncc(-c2ccc3ncnc(NCc4ccc5c(c4)OCO5)c3c2)c1 | 6.1 | 54.6* | -12.9 | 17.5 | 19.2 | 64.6*
O=C(Nc1ccccc1N1CCN(C(=O)c2ccc(Cl)cc2)CC1)c1ccc([N+](=O)[O-])o1 | -45.4 | 4.4 | -14.8 | 27.5 | 9.0 | .
COc1ccc(C2CC(c3ccc(Cl)cc3)=NN2c2ccc(S(N)(=O)=O)cc2)cc1 (stereo unspecified) | 12.0 | 23.8 | -7.3 | 23.9 | -23.4 | .
O=S(=O)(CC(CN1CCOCC1)N1CCOCC1)c1ccccc1 (stereo unspecified) | 1.1 | 0.3 | 11.8 | -0.9 | 5.8 | .
CCC(CO)Oc1cc(NCc2cc(C)cc(C)c2)c2ncn(C(C)C)c2c1 (stereo unspecified) | 3.1 | 67.3* | -3.5 | -20.0 | 2.9 | 23.7
CCC(CO)Oc1cc(NCc2ccc(C)c(C)c2)c2ncn(C(C)C)c2c1 (stereo unspecified) | 80.1 | 51.5* | -11.2 | 29.0 | 7.4 | 11.5
CC(=O)Nc1ccc(N(C(=O)c2ccco2)C(C(=O)NC2CCCC2)c2ccncc2)cc1 (stereo unspecified) | -11.7 | 0.9 | 0.5 | 4.1 | 8.2 | .
O=C(c1cncc(Br)c1)N1CCc2ccccc2C1 | 2.3 | 51.4* | -3.3 | -4.9 | -1.8 | 55.6*
O=C(Nc1cccc([N+](=O)[O-])c1)C1COc2ccccc2O1 (stereo unspecified) | -7.6 | 1.6 | -1.5 | -48.2 | -104.4 | .
COCCNC(=O)CCc1c(C)nc2c(c(C)nn2-c2ccc(C)cc2)c1C | 7.5 | 2.2 | -10.6 | 14.3 | 20.8 | .
COc1ccc(CN2C(=O)CSCC2(C)C(=O)Nc2ccc3c(c2)OCCO3)cc1 (stereo unspecified) | . | . | . | . | -6.8 | .
CN(C)CCNc1ncnc2c1ncn2[C@H]1CN(Cc2ccncc2)C[C@@H](CO)O1 | -3.2 | -14.6 | -3.7 | 2.9 | 4.6 | .
CCOc1ccc(/C=C/C(O)=C2/C(=O)NC3(C)CC2c2ccccc2O3)cc1OC (stereo unspecified) | 5.0 | 14.9 | -10.8 | 36.9 | 22.1 | .
COc1ccc(CCNS(=O)(=O)c2c(C)nc3scc(C)n3c2=O)cc1OC | -8.8 | 15.6 | 2.5 | 2.2 | 0.4 | .
CS(=O)(=O)Cc1ccc(C(=O)Nc2cccc(-c3nc4ccccc4[nH]3)c2)cc1 | -0.6 | -3.3 | 0.1 | -75.4 | -54.3 | .
Cc1ccc(CSc2nccc(-c3c(C)nc4ccccn34)n2)cc1 | 78.9 | 50.4* | -10.8 | 32.0 | 14.0 | 63.1*
Nc1ccc(CC(N)c2csc(Nc3nncc4ccccc34)n2)cc1 (stereo unspecified) | -10.4 | 5.3 | -3.0 | 9.1 | -6.0 | .
SMILES | Shn3 3UTR inh | CF NFkB inh | KKLEB cytotox | Peg3 promoter | HIF-2a block | CF NFkB conf
CN(C)CCCN(C(=O)COc1ccc(Cl)cc1)c1nc2cc3c(cc2s1)OCCO3 | -3.9 | 8.8 | -9.6 | -85.1 | -43.3 | .
COc1cccc(-c2ccc3ncnc(NCc4cccs4)c3c2)c1 | -15.0 | 61.3* | -7.3 | 31.5 | 21.0 | 85.2*
CCOC(=O)C1=C(N)OC2=C(C(=O)CCC2)C1c1ccc2c(c1)OCO2 (stereo unspecified) | -3.6 | 2.4 | -12.7 | -5.5 | -5.2 | .
COc1cccc(S(=O)(=O)N(C)C[C@@H]2Oc3cc(Br)ccc3S(=O)(=O)N([C@@H](C)CO)C[C@@H]2C)c1 | 25.3 | 26.8 | -8.0 | 15.9 | 6.7 | .
O=C(Nc1ccc(Cl)c(-c2nc3ccccc3[nH]2)c1)c1ccc2c(c1)OCO2 | 19.4 | -22.1 | 4.2 | -11.9 | -50.9 | .
CCCCNc1cc(C(=O)O)cc(S(N)(=O)=O)c1Oc1ccccc1 | -9.2 | 61.5* | 23.6 | 3.6 | 23.7 | 1.3
O=C(Nc1nccs1)C1CCCN1/C=C/C(=O)C(F)(F)F (stereo unspecified) | -49.6 | -18.2 | 4.1 | -32.3 | -9.6 | .
CC(=O)Oc1ccc(N(C(C)=O)S(=O)(=O)c2ccccc2)c2ccccc12 | 19.0 | 68.9* | 0.3 | 6.2 | 12.5 | 10.4
Cn1c(SCC(=O)NCC2CCCO2)ncc(C(=O)Nc2ccc(F)cc2)c1=O (stereo unspecified) | -18.8 | 12.6 | 7.3 | -3.2 | -27.6 | .
Cc1cnc(C=O)c2cccc([N+](=O)[O-])c12 | 3.3 | 83.2* | -38.2 | 19.2 | 14.7 | 65.1*
c1cnc2ccc(-n3ccnc3)cc2c1 | 0.2 | 55.2* | -27.0 | 2.3 | 3.7 | 48.7*
Cc1ccc(C)c(NC(=O)COC(=O)c2c(C)nn(-c3ccccc3)c2C)c1 | 0.8 | -3.7 | -12.5 | 4.0 | -27.3 | .
CC(C)OC(=O)c1cccc(C(=O)Nc2cccc(NC(=O)c3cccc(C(=O)OC(C)C)n3)n2)n1 | 28.1 | 56.6* | -4.0 | 46.0 | 12.0 | 62.2*
CC(=O)Nc1cc(-c2ccoc2)cn2c(-c3ccccc3)cnc12 | -8.5 | -21.3 | -9.5 | -7.4 | 7.4 | .
CC(=O)c1cccc(NC(=O)Nc2cccnc2)c1 | 13.0 | 56.7* | -5.2 | -18.6 | -7.4 | 77.0*
CCCCCc1cc(O)c2c(C)cc(=O)oc2c1 | 15.3 | 74.5* | -7.8 | -9.0 | -46.2 | 80.4*
C/C(=N\Nc1ccc(Cl)cc1)c1ccccn1 | -70.9 | -0.7 | 0.3 | -205.8 | -273.5 | .
O=S(=O)(Nc1ccc(Cl)cc1NS(=O)(=O)c1ccccc1)c1ccccc1 | 0.8 | 54.8* | 22.5 | 47.4 | 17.1 | 51.4*
CCN(CC)CCNC(=O)c1ccc(NC(=O)c2ccc(S(=O)(=O)N3CCCCCC3)cc2)cc1 | -10.8 | 20.3 | -4.1 | 20.4 | 21.0 | .
N#C/C(=C/c1ccc(CNC(=O)C(=O)Nc2cc(Cl)cc(Cl)c2)o1)C(=O)NCc1cccnc1 | 30.2 | 54.2* | -46.1 | 91.7* | 12.9 | 44.8*
Cc1ncc(CO)c2c1Oc1nc(-c3ccccc3)nc(SCC(=O)N3CCCCC3)c1C2 | 6.9 | 85.0* | -5.0 | 63.6* | 13.1 | 29.5
